Records with an inconclusive call do not appear. Active and inactive are the calls of the source. Rule for the calls, unless noted: active = hit-call score of the fitted dose curve at least 0.9, where 1 is the maximum; inactive = score below 0.9.
What was measured:
[1] = read-out: Monocyte Chemoattractant Protein-1 (MCP1), CCL2 (gene 6347); assay: BSK_SAg_MCP1: BioMAP Diversity Plus: SAg Assay for Monocyte Chemoattractant Protein-1 (MCP1) Biomarker Activity (AID 2283090); details: primary human HUVEC with PBMC; actives raise or lower the signal
Method in brief: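 Values derive from bidirectional fitting of ELISA-measured MCP1 against DMSO controls. Readings were taken 24 h after dosing human vascular endothelial cells co-cultured with peripheral blood mononuclear cells under superantigen stimulation.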

[2] = read-out: E-selectin (Homo sapiens) (UniProt P16581); assay: BSK_SAg_Eselectin: BioMAP Diversity Plus: SAg Assay for Eselectin Biomarker Activity (AID 2283091); details: primary human HUVEC with PBMC; actives raise or lower the signal
Method in brief: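 HUVEC co-cultured with PBMC, compound dosed then read at 24 h; E-selectin measured by ELISA. Activity fitted bidirectionally against DMSO as negative control and baseline.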

[3] = read-out: Monokine induced gamma interferon (MIG), CXCL9 (gene 4283); assay: BSK_SAg_MIG: BioMAP Diversity Plus: SAg Assay for Monokine induced gamma interferon (MIG) Biomarker Activity (AID 2283092); details: primary human HUVEC with PBMC; actives raise or lower the signal
Method in brief: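 ELISA readout of MIG/CXCL9; primary human umbilical vein endothelial cells co-cultured with peripheral blood mononuclear cells; 24 h post-dose; gain/loss fit vs DMSO baseline.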

[4] = BSK_SAg_PBMCCytotoxicity: PBMC Cytotoxicity Assessment in the BioMAP Diversity Plus: SAg Assay (AID 2283093); details: primary human HUVEC with PBMC;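 note: fitted both ways against DMSO so a hit may be loss or gain of signal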;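 for AC50: PBMC superantigen activated with SEB plus TSST-1 one hour after compound addition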
Method in brief: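 PBMC viability by Alamar Blue reduction, fluorescence read at 546/580 nm after 6 h dye exposure. Cells were dosed 1 h before SEB plus TSST-1 activation (20 ng/mL final each), then held 90 h; endothelial/PBMC human co-culture.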

[5] = read-out: Interleukin-8 (IL8), CXCL8 (gene 3576); assay: BSK_SAg_IL8: BioMAP Diversity Plus: SAg Assay for Interleukin-8 (IL8) Biomarker Activity (AID 2283094); details: primary human HUVEC with PBMC; actives raise or lower the signal
Method in brief: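 Chemicals were dosed onto a human endothelial–PBMC co-culture, and IL-8 was quantified by ELISA after 24 h. Both increases and decreases were fitted relative to DMSO.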

[6] = BSK_SAg_Proliferation: Cell Proliferation Assessment in the BioMAP Diversity Plus: SAg Assay (AID 2283095); details: primary human HUVEC with PBMC;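 note: relative cell number as total protein by SRB absorbance in sub-confluent culture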
Method in brief: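 Absorbance of sulforhodamine B at 560 nm reports total protein in a human vascular endothelial/PBMC co-culture after 96 h chemical exposure. Gain or loss of signal is fitted in both directions against DMSO.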

[7] = BSK_SAg_SRB: Viability Assessment in the BioMAP Diversity Plus: SAg Assay (AID 2283096); details: primary human HUVEC with PBMC;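 note: cells read one day after compound addition; hits may be either gain or loss of signal compared with DMSO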
Method in brief: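 Compounds were added to a human vascular co-culture of umbilical vein endothelium and PBMC. After 24 h, parallel cultures were fixed with 10% TCA, stained with 0.1% sulforhodamine B and read at 560 nm. Gain or loss of signal was fitted relative to DMSO.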

[8] = target: human CYP19A1, CYP19A1 (gene 1588) (UniProt P11511); assay: NVS_ADME_hCYP19A1: NovaScreen (NVS) CYP450-related Enzyme Activity (ADME) Assay for human CYP19A1 (AID 2283098; active = hit-call score of the fitted dose curve at least 0.9, where 1 is the maximum)
Method in brief: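 Fluorescence intensity read-out; activity taken as signal loss relative to acetonitrile vehicle. Extracted enzyme, specific substrate, no cells, 0.5 h exposure. Duplicate single-point screen at 10 uM, then concentration–response follow-up for actives.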

[9] = target: human CYP2A6, CYP2A6 (gene 1548) (UniProt P11509); assay: NVS_ADME_hCYP2A6: NovaScreen (NVS) CYP450-related Enzyme Activity (ADME) Assay for human CYP2A6 (AID 2283099; active = hit-call score of the fitted dose curve at least 0.9, where 1 is the maximum)
Method in brief: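 Cell-free fluorescence readout of recombinant human CYP2A6 expressed in insect cells, read 0.5 h after dosing; loss of signal versus acetonitrile negative control. Primary screen in duplicate at 10 uM; actives re-run in concentration-response up to 20 uM.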

Measured: AC50

Sequence of E-selectin (Homo sapiens) (P16581 whole entry, looked up): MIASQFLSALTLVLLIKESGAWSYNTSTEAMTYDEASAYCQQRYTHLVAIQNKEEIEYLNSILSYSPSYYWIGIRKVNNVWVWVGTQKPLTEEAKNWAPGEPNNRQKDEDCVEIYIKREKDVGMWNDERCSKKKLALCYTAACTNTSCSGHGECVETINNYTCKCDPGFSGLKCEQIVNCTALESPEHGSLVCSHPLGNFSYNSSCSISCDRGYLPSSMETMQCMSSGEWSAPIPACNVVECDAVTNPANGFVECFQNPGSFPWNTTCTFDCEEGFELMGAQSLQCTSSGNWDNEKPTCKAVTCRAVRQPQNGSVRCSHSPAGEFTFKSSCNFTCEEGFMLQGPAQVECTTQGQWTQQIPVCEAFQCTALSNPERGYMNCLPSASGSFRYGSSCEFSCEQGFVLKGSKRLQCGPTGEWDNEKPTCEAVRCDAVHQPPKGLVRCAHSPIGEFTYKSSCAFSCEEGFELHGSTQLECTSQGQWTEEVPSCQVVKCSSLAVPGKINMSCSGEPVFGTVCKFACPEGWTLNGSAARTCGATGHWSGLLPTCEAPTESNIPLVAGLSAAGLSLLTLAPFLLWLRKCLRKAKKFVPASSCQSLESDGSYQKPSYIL
Sequence of human CYP2A6, CYP2A6 (gene 1548) (P11509 whole entry, looked up): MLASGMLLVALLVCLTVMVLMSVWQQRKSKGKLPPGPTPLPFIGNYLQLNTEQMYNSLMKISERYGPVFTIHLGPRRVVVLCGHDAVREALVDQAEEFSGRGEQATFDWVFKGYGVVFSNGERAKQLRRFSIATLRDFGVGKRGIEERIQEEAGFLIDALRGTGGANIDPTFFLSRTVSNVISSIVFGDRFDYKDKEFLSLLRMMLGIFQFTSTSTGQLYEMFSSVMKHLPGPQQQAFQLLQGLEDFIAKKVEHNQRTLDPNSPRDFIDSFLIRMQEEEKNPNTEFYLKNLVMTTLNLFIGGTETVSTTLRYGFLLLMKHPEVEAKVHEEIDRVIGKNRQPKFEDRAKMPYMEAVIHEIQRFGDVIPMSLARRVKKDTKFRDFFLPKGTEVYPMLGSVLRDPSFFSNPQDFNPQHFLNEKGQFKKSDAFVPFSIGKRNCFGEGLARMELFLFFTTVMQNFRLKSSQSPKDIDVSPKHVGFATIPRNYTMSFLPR
Sequence of human CYP19A1, CYP19A1 (gene 1588) (P11511 whole entry, looked up): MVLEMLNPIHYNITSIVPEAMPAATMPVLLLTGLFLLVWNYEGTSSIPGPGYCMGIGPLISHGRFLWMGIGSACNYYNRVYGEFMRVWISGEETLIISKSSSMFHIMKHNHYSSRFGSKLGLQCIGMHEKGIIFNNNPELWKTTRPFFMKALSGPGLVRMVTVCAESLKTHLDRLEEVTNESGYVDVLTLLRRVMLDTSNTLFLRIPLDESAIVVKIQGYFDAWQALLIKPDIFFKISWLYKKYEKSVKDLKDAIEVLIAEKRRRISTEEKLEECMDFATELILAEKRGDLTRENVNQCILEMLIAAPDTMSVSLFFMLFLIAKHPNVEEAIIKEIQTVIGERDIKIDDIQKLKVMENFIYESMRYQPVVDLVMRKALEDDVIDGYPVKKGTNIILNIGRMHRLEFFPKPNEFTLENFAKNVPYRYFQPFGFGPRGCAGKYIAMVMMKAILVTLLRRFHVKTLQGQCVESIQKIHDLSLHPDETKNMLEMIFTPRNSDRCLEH

Nc1cc2c3c(c1)C(c1ccccc1)=N[C@@H](NC(=O)c1cccnc1)C(=O)N3CC2
active: [2] 1.12 µM
not listed: [8] | [9]
inactive: all other assays above

O=[N+]([O-])c1ccc(Cl)c(Cl)c1
not listed: [8] | [9]
inactive: all other assays above

Nc1ccc([N+](=O)[O-])cc1Cl
not listed: [8] | [9]
inactive: all other assays above

[N-]=[N+]=[N-]
not listed: [8] | [9]
inactive: all other assays above

CCCCN(CCCC)N=O
not listed: [8] | [9]
inactive: all other assays above

N#Cc1cc([N+](=O)[O-])ccc1N
not listed: [8] | [9]
inactive: all other assays above

Nc1ccc(Cl)cc1
not listed: [8] | [9]
inactive: all other assays above

COP(N)(=S)OC
not listed: [8] | [9]
inactive: all other assays above

c1ccc(OP(Oc2ccccc2)Oc2ccccc2)cc1
not listed: [8] | [9]
inactive: all other assays above

CCCCC(CC)COC(=O)c1c(Br)c(Br)c(Br)c(Br)c1C(=O)OCC(CC)CCCC (centres undefined)
not listed: [8] | [9]
inactive: all other assays above

O=c1ssc(Cl)c1Cl
active: [1] 5.35 µM | [2] 4.28 µM | [3] 9 µM | [4] 4.21 µM | [5] 8.19 µM | [6] 1.94 µM | [7] 6.23 µM

CCOc1ccc(C(C)(C)COCc2cccc(Oc3ccccc3)c2)cc1
active: [6] 20 µM
not listed: [9]
inactive: all other assays above

Cc1ccc(N)cc1N
not listed: [8]
inactive: all other assays above

CCOP(=S)(OCC)SCS(=O)(=O)CC
not listed: [8] | [9]
inactive: all other assays above

O=C(O)C(F)(F)OC(F)(F)C(F)(F)OC(F)(F)C(=O)O
not listed: [8] | [9]
inactive: all other assays above

OCC(F)(F)OC(F)(F)C(F)(F)OC(F)(F)CO
not listed: [8] | [9]
inactive: all other assays above

FC(F)(F)C(F)(C(F)(F)F)C(F)(F)C(F)(F)CC1CO1 (centres undefined)
not listed: [8] | [9]
inactive: all other assays above

CC(Cl)CN(C)C (centres undefined)
inactive: [3] | [4] | [5] | [7]
active: [1] 0.0162 µM | [2] 20 µM | [6] 20 µM

CCOP(=S)(S)OCC
not listed: [8] | [9]
inactive: all other assays above

CCOP(=S)(NC(C)C)Oc1ccccc1C(=O)OC(C)C (centres undefined)
not listed: [8] | [9]
inactive: all other assays above

CCCN(CCC)c1c([N+](=O)[O-])cc(C(C)C)cc1[N+](=O)[O-]
inactive: [3]
active: [1] 37.1 µM | [2] 30.3 µM | [4] 13.9 µM | [5] 32.4 µM | [6] 14.7 µM | [7] 29.5 µM

NC(=O)C(F)(F)C(F)(F)F
not listed: [8] | [9]
inactive: all other assays above

O=C(O)C1C(C(=O)O)C2(Cl)C(Cl)=C(Cl)C1(Cl)C2(Cl)Cl (centres undefined)
not listed: [8]
inactive: all other assays above

Reference: PubChem BioAssay (EPA / NIEHS)
